Test results reported in PubChem BioAssay AID651742 (Broad Institute, 2012).
In all, about 5,600 compounds went through this assay and about 780 (14%) were called active. About 3% were inconclusive and are not listed.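 How the source made its calls: active means mean signal decrease across replicates above about 35% based on untreated-well scatter, with enough replicates individually passing (limit read from the data); inconclusive means no rule stated though some were filed; inactive means the rest.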 Only a sample is shown.

assay: NIH3T3 cell viability loss – cherry-pick, single point, cytotoxicity control for T. cruzi proliferation inhibitor project, confirmation (AID 651742); conditions: NIH/3T3 viability, CellTiter-Glo ATP luminescence, 90 h; at 8.35 µM; hits give high values;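 further: 0% = median of neutral control wells and 100% = median of positive control wells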

Structure (SMILES) | cytotoxicity (signal decrease)
COc1ccc(C#Cc2ccc([C@H]3[C@H](CO)N4CCCCN(C(=O)Cc5ccccc5)C[C@@H]34)cc2)cc1 | 58.2% (active)
O=C(Cc1ccccn1)N1CCCCN2[C@@H](CO)[C@@H](c3ccc(C#Cc4ccccc4)cc3)[C@@H]2C1 | 33.5% (inactive)
O=C(Cc1cccnc1)N1CCCCN2[C@@H](CO)[C@H](c3ccc(C#CC4CCCC4)cc3)[C@@H]2C1 | 23.3% (inactive)
C/C=C/c1ccc([C@H]2[C@H](CO)N3CCCCN(C(=O)Cc4ccncc4)C[C@@H]23)cc1 | 11.1% (inactive)
COc1ccc(-c2ccc([C@H]3[C@H](CO)N4CCCCN(C(=O)Cc5ccncc5)C[C@@H]34)cc2)cc1 | 17.6% (inactive)
